# MazEF act – activators of E. coli MazEF toxin-antitoxin RNase, primary screen, biochemical, fluorescence, uHTS | Endoribonuclease toxin MazF (Escherichia coli (strain K12)), P0AE70 | FAM/BHQ RNA-DNA oligo cleavage fluorescence, 5 h | activation, % at 20 µM | actives 0.32% (n = 350,000); in the data active = activation above about 50%
# Target sequence (P0AE70 whole entry, looked up): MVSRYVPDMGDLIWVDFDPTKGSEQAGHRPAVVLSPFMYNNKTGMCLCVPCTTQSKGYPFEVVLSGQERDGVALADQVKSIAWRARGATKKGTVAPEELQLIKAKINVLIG
# Anthrax LF prot – Bacillus anthracis LF protease inhibitors, primary screen, biochemical, multiplex microsphere, MLPCN library. multiplex microsphere protease cleavage assay. inhibition, % at 10 µM. actives 0.12% (n = 360,000). AID 588501, 2011; note: plate controls were buffer without enzyme for full effect and enzyme alone for no effect
# Autofluor counter – compound fluorescence in toxin protease inhibitor counterscreen. actives 3.1% (n = 360,000). fluorescence intensity (test concentration not listed). AID 624483. compound autofluorescence counterscreen, microsphere flow cytometry; stronger effect = higher value; in the data active = fluorescence intensity above about 16000; inconclusive = no clear call, values can overlap the other calls
# VHR inh abs – VHR1 phosphatase inhibitors, primary screen, biochemical, absorbance, uHTS; AID 1654, 2009; Dual specificity protein phosphatase 3 (Homo sapiens), P51452; inhibition, % at 13.3 µM; actives 0.52% (n = 290,000); recombinant VHR phosphatase, pNPP absorbance; in the data active = inhibition above about 50%
# Target sequence (P51452 whole entry, looked up): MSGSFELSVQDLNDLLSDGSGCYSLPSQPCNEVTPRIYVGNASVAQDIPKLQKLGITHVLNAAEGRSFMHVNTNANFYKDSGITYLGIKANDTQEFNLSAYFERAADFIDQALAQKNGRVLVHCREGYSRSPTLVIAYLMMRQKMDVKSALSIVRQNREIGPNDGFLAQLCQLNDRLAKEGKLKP
# BoNT-F LC inh – BoNT/F light chain protease inhibitors, primary screen, biochemical, flow cytometry, MLPCN library; inhibition, % at 10 µM; Botulinum neurotoxin type F light chain protease (Clostridium botulinum); actives 0.22% (n = 360,000); Multiplex microsphere protease cleavage assay; AID 588497, 2011; in the data active = inhibition above about 35%, passing the limit was not always enough; inconclusive = no clear call, values can overlap the other calls; note: plate controls were buffer without enzyme for full effect and enzyme alone for no effect
# BoNT A protease – BoNT/A light chain protease inhibitors, primary screen, biochemical, flow cytometry, MLPCN library | Botulinum neurotoxin type A light chain protease (Clostridium botulinum A str. ATCC 3502) | actives 0.17% (n = 360,000) | multiplex microsphere protease substrate cleavage | inhibition, % at 10 µM; note: plate controls were buffer without enzyme for full effect and enzyme alone for no effect
# BoNT-A LC CP1 – BoNT/A light chain protease inhibitors, confirmation, biochemical, flow cytometry, cherry pick 1; shares compounds with BoNT-F LC inh; multiplex microsphere protease assay; inhibition, % at 10 µM; actives 3% (n = 720); AID 602139, 2011; in the data active = inhibition above about 32%
# BoNT-F LC CP1 – BoNT/F light chain protease inhibitors, confirmation, biochemical, flow cytometry, cherry pick 1. 720 tested, under 10 active. AID 602140, 2011. multiplex microsphere protease cleavage assay. inhibition, % at 10 µM. shares compounds with BoNT-F LC inh; call rule not given here
# Anthrax LF CP1 – Bacillus anthracis LF protease inhibitors, confirmation, biochemical, multiplex microsphere, cherry pick 1; shares compounds with BoNT-F LC inh; AID 602142, 2011; inhibition, % at 10 µM; 720 tested, under 10 active; multiplex microsphere protease cleavage assay; call rule not given here
# * hit, by the source's call; ? = inconclusive; / = not tested or not shown. Only some compounds are listed: those with a hit (about 4.1% of all), similar ones and a draw of the others. Cut-off read from the data, not from the text of the source, unless noted: active = inhibition above about 30%; inconclusive = no clear call, values can overlap the other calls; inactive = below that.
SMILES,MazEF act,Anthrax LF prot,Autofluor counter,VHR inh abs,BoNT-F LC inh,BoNT A protease,BoNT-A LC CP1,BoNT-F LC CP1,Anthrax LF CP1
CCOC(=O)c1c(NC(=O)CSc2nccn2C)sc(C(=O)NC)c1C,10,5,5761,/,4,1,/,/,/
COCCN1C(=O)N(c2cccc(C)c2)C(=O)C1CC(=O)Nc1ccc(OC)cc1 (stereo not drawn),-2,3,3457,4,37*,1,0,1,-1
Cc1ccc(Cc2nc(-c3cccnc3)no2)cc1,10,0,1981,14,1,0,/,/,/
O=C(NCCN1CCC(n2c(=O)[nH]c3ccccc32)CC1)c1c(F)cccc1F,/,-10,4433,/,-2,0,/,/,/
CCCN(CC(=O)Nc1ccc(Cl)cc1Cl)C(=O)c1ccc(=O)[nH]c1,1,1,?,-14,5,-5,/,/,/
COc1ccc(N2CC(C(=O)N[C@@H](C)C(=O)NCCc3ccccc3)CC2=O)cc1 (stereo partly drawn),3,-1,5797,-10,-1,0,/,/,/
CC(C)N1CCC(C)(C(=O)Nc2cccc3c2CCCC3)C1 (stereo not drawn),/,2,6597,/,6,0,/,/,/
COc1ccc(C(CC(=O)Nc2cc(C)ccn2)N2Cc3ccccc3C2=O)cc1 (stereo not drawn),7,6,3901,-3,110*,6,1,0,-2
Cc1[nH]c2ccccc2c1C=NNC(=O)c1cc(-c2cccnc2)nc2ccccc12,5,/,/,/,/,/,/,/,/
COc1ccc(CCNC(=O)CCCc2ccccc2)cc1OC,2,10,3365,30,35*,2,0,-5,2
C=CCOC(=O)COc1ccc2c(C)c(C)c(=O)oc2c1,-8,?,?,-11,?,?,/,/,/
Cc1cc2cc(CNC(=O)C(C)Oc3ccccc3)ccc2n1C (stereo not drawn),-1,-10,2556,14,-57,90*,4,-4,2
O=[N+]([O-])c1cccc(-c2cn3nc(-c4ccccc4)c(-c4ccccc4)nc3n2)c1,-1,33*,4123,36,48*,67*,40*,10,24
Cc1c(C(=O)Nc2ccccc2[N+](=O)[O-])csc1-c1ccccc1,-1,-1,2581,9,39*,5,-1,-6,-2
CCN(CC)C(=O)C(Sc1ccccc1)c1ccccc1 (stereo not drawn),3,?,?,5,57*,19,-1,-4,-3
Cc1cc(C)cc(N2C(=O)NC(=O)/C(=C\c3cccn3-c3ccccc3)C2=O)c1,-25,31*,6580,2,68*,6,0,-3,3
CCC(=O)Nc1cccc(C(=O)N(Cc2ccccc2)Cc2ccccc2)c1,6,3,4143,-8,44*,-2,-1,-2,-3
COc1ccccc1Cc1nc(-c2ccncc2)no1,3,-11,4378,25,-3,0,/,/,/
O=C(NCc1ccncc1)C(=O)NCC1OCCN1S(=O)(=O)c1ccccc1 (stereo not drawn),-1,-3,2961,/,-5,0,/,/,/
CCOc1cc(CNCC(O)c2ccccc2)cc(Cl)c1OC (stereo not drawn),-2,-1,2453,11,41*,4,1,-11,-2
Cc1ccc2cc(C#N)c(N3CCN(C(=O)c4cccs4)CC3)nc2c1,8,-12,3441,51*,40*,-3,-3,-10,-5
O=C(c1ccccc1)N1CCCC(C(=O)N2CCN(c3ccccc3)CC2)C1 (stereo not drawn),-7,34*,3990,21,?,-7,0,-3,-3
Cn1c(=O)n(C)c2cc(S(=O)(=O)N3CCCCC3)ccc21,8,0,3054,4,13,0,/,/,/
Cc1[nH]c2ccc(Br)cc2c(=O)c1CN1CCCCC1,5,-26,8167,36,52*,?,-2,-6,-2
Cc1cccc(CNC(=O)C2CCC(=O)N(CCCc3ccccc3)C2)c1 (stereo not drawn),5,3,3951,/,-2,0,/,/,/
SMILES,MazEF act,Anthrax LF prot,Autofluor counter,VHR inh abs,BoNT-F LC inh,BoNT A protease,BoNT-A LC CP1,BoNT-F LC CP1,Anthrax LF CP1
O=C(Cn1cnc2sc(-c3ccccc3)cc2c1=O)NCCc1ccccc1,-28,0,4551,30,45*,1,1,2,2
O=C(NCc1ccccc1)[C@@H]1CCCN1C(=O)[C@@H]1CCCN1C(=O)c1cccs1,/,-4,6137,/,-5,-1,/,/,/
CSc1ncc(Cl)c(C(=O)Nc2ccccc2C)n1,7,30*,3352,-6,-12,1,0,-5,-2
Cc1nc2ccc(NC(=O)COc3cccc(F)c3)cc2s1,-1,-3,4736,6,38*,5,2,-1,0
CCOc1c(Br)cc(C(N)=O)cc1OCc1ccccc1,-7,-1,2607,-5,36*,3,-2,0,0
Cc1ccc(-c2nc(CS(=O)CC(=O)NCCCc3ccccc3)c(C)o2)cc1 (stereo not drawn),-4,-2,?,20,1,1,/,/,/
COc1ccc(-n2c(O)c(C=NCc3ccc4c(c3)OCO4)c(=O)[nH]c2=O)cc1,1,-1,6012,-16,11,2,/,/,/
Cc1cc2ccccc2n1CCNC(=O)c1ccccc1,-11,?,1420,20,?,?,24,-6,17
COc1ccccc1N1N=C(c2ccc([N+](=O)[O-])cc2)CC1c1ccccc1 (stereo not drawn),-5,-5,16503*,14,27,38*,48*,28,1
CNc1cc(C)c(C#N)c2nc3ccccc3n12,1,32*,3969,-42,7,0,0,-1,-5
COc1ccc(-c2ncc3ccccn23)cc1,8,13,4513,-2,1,9,2,1,6

# Source: PubChem
